Reference: the supplement of paper PMC6411743
± gives the standard deviation of the averaged measurements. The full data set covers some 6,200 targets. This sample favours those with the largest changes.

Compound: Nc1ncnc2c1ncn2[C@@H]1O[C@H](COP(=O)(O)OP(=O)(O)NP(=O)(O)O)[C@@H](O)[C@H]1O [adenylyl imidodiphosphate]
Assay: NP40-soluble protein abundance relative to vehicle (solubility fold change) (ratio); higher = more soluble protein in presence of AMP-PNP
In short: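 Data come from three independent experiments in which Dounce-homogenised Jurkat crude lysate was treated at eight concentrations from 0.1 to 10 mM. Treatment ran 10 min at room temperature and then 3 min at 37 °C, after which 0.8% NP40 and benzonase were added for 60 min at 4 °C before ultracentrifugation. The supernatant underwent TMT labelling and LC-MS/MS, and vsn-normalised intensities were expressed as fold change against the detergent-processed vehicle in each replicate.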

UniProt Q8N3D4, sequence (Q8N3D4 whole entry): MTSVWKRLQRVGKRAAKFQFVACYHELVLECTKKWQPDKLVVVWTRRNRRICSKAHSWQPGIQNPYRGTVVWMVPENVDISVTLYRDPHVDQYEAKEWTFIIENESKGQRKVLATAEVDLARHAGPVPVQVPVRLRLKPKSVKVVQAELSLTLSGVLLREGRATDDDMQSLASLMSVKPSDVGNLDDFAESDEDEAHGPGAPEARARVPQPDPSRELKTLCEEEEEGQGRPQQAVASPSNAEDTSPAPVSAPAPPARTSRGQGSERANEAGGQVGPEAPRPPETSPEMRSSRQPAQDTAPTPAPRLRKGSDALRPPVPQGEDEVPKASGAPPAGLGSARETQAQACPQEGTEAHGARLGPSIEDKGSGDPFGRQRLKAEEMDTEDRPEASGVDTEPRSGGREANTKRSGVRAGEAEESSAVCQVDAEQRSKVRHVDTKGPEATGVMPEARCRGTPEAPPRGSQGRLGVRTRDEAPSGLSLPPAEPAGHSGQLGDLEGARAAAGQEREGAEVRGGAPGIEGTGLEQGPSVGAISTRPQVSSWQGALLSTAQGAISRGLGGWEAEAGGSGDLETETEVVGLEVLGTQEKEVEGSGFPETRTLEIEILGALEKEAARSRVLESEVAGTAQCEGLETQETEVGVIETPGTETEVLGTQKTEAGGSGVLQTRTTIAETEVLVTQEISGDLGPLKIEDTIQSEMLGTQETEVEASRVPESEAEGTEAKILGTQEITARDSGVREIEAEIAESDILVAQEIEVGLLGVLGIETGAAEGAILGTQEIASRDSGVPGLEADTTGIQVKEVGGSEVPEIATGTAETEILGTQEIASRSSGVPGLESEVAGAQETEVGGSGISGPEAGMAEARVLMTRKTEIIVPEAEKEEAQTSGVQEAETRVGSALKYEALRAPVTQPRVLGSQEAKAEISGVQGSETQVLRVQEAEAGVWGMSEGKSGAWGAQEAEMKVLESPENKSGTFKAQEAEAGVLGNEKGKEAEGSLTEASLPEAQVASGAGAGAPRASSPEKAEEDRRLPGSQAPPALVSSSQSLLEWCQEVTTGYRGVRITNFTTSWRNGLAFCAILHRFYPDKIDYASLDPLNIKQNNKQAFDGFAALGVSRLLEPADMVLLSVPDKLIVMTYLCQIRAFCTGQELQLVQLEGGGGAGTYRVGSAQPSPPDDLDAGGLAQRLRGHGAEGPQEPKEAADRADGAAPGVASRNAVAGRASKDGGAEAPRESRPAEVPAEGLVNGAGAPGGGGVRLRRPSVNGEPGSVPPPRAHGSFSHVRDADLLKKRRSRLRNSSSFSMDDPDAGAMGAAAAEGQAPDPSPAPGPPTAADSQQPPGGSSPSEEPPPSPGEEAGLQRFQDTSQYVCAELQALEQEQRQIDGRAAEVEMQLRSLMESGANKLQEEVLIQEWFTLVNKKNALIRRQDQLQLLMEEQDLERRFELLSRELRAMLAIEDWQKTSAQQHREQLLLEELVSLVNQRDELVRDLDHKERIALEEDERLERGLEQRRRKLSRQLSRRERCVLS
UniProt Q8WZ82, sequence (Q8WZ82 whole entry): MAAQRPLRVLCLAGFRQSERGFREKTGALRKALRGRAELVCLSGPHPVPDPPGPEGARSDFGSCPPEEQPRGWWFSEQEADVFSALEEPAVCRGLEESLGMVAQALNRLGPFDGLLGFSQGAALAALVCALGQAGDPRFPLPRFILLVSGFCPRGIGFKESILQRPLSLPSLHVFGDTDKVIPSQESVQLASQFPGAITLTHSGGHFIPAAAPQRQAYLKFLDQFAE
UniProt Q5T3F8, sequence (Q5T3F8 whole entry, one chain of several): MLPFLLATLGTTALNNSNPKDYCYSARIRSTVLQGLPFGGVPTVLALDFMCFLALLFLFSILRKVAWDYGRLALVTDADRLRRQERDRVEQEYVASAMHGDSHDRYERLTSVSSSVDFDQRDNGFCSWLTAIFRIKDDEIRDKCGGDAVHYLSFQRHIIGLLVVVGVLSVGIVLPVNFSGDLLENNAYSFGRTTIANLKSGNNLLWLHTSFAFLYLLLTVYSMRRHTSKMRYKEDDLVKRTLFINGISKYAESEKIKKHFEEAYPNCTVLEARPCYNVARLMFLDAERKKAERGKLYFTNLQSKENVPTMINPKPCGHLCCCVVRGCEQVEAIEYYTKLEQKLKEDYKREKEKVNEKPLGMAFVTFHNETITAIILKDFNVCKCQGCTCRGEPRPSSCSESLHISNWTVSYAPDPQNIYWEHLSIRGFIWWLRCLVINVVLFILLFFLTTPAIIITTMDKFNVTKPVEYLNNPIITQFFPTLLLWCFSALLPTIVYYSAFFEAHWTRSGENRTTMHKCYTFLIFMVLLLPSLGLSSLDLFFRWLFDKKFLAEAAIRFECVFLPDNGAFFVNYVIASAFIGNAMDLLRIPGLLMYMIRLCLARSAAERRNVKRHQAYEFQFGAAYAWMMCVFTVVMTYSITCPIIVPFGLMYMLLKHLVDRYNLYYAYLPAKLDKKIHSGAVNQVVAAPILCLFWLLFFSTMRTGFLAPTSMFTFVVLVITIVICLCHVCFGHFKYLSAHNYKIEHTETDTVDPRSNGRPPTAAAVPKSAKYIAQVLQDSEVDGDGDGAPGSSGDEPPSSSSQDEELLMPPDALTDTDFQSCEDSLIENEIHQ
UniProt Q8TEQ0, sequence (Q8TEQ0 whole entry): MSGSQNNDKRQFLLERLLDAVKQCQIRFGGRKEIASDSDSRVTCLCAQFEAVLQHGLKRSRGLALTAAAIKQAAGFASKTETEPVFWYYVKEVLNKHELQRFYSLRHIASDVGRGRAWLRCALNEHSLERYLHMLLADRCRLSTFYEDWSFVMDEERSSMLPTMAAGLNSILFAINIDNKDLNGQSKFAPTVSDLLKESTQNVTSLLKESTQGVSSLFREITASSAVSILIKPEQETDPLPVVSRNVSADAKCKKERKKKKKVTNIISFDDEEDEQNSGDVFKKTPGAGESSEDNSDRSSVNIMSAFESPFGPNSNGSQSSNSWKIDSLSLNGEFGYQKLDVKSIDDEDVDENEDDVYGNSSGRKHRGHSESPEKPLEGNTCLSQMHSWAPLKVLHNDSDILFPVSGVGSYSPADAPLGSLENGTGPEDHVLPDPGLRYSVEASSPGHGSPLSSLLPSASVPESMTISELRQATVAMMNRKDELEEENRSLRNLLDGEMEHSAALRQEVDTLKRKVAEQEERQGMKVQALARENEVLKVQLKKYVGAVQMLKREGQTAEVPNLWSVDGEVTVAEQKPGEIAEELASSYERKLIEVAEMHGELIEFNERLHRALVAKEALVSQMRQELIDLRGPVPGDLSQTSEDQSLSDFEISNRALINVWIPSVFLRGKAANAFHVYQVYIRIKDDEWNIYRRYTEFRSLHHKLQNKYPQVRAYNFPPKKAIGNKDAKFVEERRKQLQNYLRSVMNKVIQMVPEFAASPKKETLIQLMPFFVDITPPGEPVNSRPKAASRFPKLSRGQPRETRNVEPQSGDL
UniProt Q96A49, sequence (Q96A49 whole entry): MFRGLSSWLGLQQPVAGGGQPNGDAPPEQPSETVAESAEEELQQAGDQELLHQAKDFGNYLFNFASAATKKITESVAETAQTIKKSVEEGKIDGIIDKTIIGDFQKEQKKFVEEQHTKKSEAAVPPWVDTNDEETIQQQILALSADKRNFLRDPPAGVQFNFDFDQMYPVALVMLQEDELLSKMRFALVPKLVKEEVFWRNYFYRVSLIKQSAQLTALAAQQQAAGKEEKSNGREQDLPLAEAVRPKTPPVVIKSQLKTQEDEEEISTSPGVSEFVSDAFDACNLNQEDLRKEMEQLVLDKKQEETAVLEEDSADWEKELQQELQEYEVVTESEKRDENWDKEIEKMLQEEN
UniProt Q15599, sequence (Q15599 whole entry): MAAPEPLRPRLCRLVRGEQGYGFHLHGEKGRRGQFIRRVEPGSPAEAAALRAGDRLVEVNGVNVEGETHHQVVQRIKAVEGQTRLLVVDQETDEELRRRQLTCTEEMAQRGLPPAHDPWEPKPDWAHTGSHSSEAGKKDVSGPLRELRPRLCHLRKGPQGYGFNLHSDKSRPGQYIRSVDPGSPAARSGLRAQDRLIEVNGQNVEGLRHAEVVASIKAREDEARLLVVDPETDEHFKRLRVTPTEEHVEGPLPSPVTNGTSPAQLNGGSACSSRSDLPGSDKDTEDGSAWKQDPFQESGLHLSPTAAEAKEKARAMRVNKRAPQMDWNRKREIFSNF
UniProt Q5QJE6, sequence (Q5QJE6 whole entry): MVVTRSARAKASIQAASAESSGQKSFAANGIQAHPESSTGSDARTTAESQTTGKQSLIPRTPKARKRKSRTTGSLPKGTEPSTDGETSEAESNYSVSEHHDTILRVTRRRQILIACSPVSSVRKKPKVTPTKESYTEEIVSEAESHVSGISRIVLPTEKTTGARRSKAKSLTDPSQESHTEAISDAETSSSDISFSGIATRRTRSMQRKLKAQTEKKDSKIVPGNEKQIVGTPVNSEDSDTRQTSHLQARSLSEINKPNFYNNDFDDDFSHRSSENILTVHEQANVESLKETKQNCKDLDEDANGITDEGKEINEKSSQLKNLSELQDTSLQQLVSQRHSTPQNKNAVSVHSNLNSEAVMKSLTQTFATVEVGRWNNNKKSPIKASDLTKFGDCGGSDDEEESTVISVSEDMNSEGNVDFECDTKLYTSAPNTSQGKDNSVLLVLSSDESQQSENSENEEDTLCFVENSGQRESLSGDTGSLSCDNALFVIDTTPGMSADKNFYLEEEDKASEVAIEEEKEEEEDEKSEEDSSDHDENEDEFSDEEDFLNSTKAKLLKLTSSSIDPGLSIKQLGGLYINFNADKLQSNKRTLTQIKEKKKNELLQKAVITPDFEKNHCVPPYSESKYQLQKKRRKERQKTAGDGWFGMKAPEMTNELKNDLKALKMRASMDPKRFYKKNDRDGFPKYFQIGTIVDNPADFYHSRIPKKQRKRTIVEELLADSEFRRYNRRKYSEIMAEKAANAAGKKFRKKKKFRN
UniProt Q5JTJ3, sequence (Q5JTJ3 whole entry, one chain of several): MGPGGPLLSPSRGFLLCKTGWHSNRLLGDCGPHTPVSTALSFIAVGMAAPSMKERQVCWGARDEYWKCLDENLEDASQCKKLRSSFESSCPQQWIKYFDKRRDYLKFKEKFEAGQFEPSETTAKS

Target	NP40-soluble protein abundance (concentration: 1mM)	NP40-soluble protein abundance (concentration: 2mM)	NP40-soluble protein abundance (concentration: 4mM)	NP40-soluble protein abundance (concentration: 6mM)	NP40-soluble protein abundance (concentration: 8mM)	NP40-soluble protein abundance (concentration: 10mM)
UniProt Q7Z7K6|Q7Z7K6-3	1.08 ± 0.068	1.153 ± 0.0086	1.3 ± 0.087	1.51 ± 0.12	1.72 ± 0.052	2.1 ± 0.13
EPM2AIP1 (UniProt Q7L775)	0.961 ± 0.015	0.94 ± 0.032	0.96 ± 0.025	0.947 ± 0.028	0.9617 ± 0.0055	0.958 ± 0.041
EIF4EBP1 (UniProt Q13541)	0.949 ± 0.016	1.032 ± 0.008	0.998 ± 0.1	0.9563 ± 0.0018	0.961 ± 0.059	0.96 ± 0.047
FAM117B (UniProt Q6P1L5)	0.99 ± 0.022	1.07 ± 0.04	1.01 ± 0.025	1.005 ± 0.01	0.9688 ± 0.0059	1.01 ± 0.022
EIF3A (UniProt Q14152)	1.05 ± 0.029	1.08 ± 0.044	1.12 ± 0.087	1.19 ± 0.12	1.25 ± 0.12	1.38 ± 0.19
UniProt Q14197|J3KS15	1 ± 0.1	0.952 ± 0.083	0.974 ± 0.087	0.95 ± 0.13	0.978 ± 0.14	0.953 ± 0.19
UniProt Q6ZRI6|Q6ZRI6-2|H3BMJ2	0.9914 ± 0.0011	1.01 ± 0.044	1.01 ± 0.018	0.992 ± 0.029	1 ± 0.018	0.99766 ± 5.3e-05
UniProt Q5JTJ3|Q5JTJ3-2|Q5JTJ3-3|X6R5Z6	1.02 ± 0.015	1.04 ± 0.081	0.991 ± 0.038	0.97 ± 0.043	0.943 ± 0.016	0.966 ± 0.046
SYAP1 (UniProt Q96A49)	1 ± 0.046	1.06 ± 0.077	0.952 ± 0.072	0.94 ± 0.021	0.94 ± 0.039	0.918 ± 0.08
CMIP (UniProt Q8IY22)	0.986 ± 0.047	0.964 ± 0.031	0.942 ± 0.029	0.958 ± 0.046	0.935 ± 0.022	0.923 ± 0.043
UniProt Q8NHM5|Q8NHM5-2|Q8NHM5-3|Q8NHM5-4	1.02 ± 0.024	1.034 ± 0.0075	1.04 ± 0.054	1.04 ± 0.04	1.01 ± 0.021	1.04 ± 0.034
TBRG4 (UniProt Q969Z0)	0.984 ± 0.03	0.953 ± 0.033	0.955 ± 0.012	0.959 ± 0.028	0.941 ± 0.022	0.935 ± 0.054
OVCA2 (UniProt Q8WZ82)	1.01 ± 0.018	0.992 ± 0.052	1.01 ± 0.062	0.981 ± 0.018	1.01 ± 0.041	0.999 ± 0.03
UniProt Q15365	1.031 ± 0.0057	1.04 ± 0.038	1.04 ± 0.033	1 ± 0.02	1.01 ± 0.014	1.01 ± 0.03
DNTTIP2 (UniProt Q5QJE6)	1.1 ± 0.036	1.2 ± 0.022	1.27 ± 0.06	1.34 ± 0.083	1.4 ± 0.12	1.53 ± 0.16
UniProt Q92804|Q92804-2	1.07 ± 0.15	1.15 ± 0.031	1.19 ± 0.17	1.27 ± 0.21	1.32 ± 0.13	1.54 ± 0.23
PDAP1 (UniProt Q13442)	1.07 ± 0.072	1.17 ± 0.026	1.13 ± 0.048	1.26 ± 0.093	1.24 ± 0.085	1.35 ± 0.12
UniProt Q5RI15|Q5RI15-2	1.12 ± 0.073	1.13 ± 0.1	1.05 ± 0.034	1.1 ± 0.044	1.05 ± 0.049	1.11 ± 0.04
EHBP1L1 (UniProt Q8N3D4)	1.06 ± 0.028	1.11 ± 0.099	1.07 ± 0.11	1.02 ± 0.034	1.01 ± 0.059	1.01 ± 0.08
MTDH (UniProt Q86UE4)	1.13 ± 0.046	1.3 ± 0.16	1.32 ± 0.073	1.46 ± 0.2	1.47 ± 0.17	1.58 ± 0.17

Target	NP40-soluble protein abundance (concentration: 1mM)	NP40-soluble protein abundance (concentration: 2mM)	NP40-soluble protein abundance (concentration: 4mM)	NP40-soluble protein abundance (concentration: 6mM)	NP40-soluble protein abundance (concentration: 8mM)	NP40-soluble protein abundance (concentration: 10mM)
ITPK1 (UniProt Q13572)	1.019 ± 0.0014	1.035 ± 0.0039	1.01 ± 0.014	0.992 ± 0.025	1.02 ± 0.04	0.9738 ± 0.0084
UniProt Q8TEX9|Q8TEX9-2	1.01 ± 0.026	0.974 ± 0.059	0.99 ± 0.017	0.9956 ± 0.0059	1.007 ± 0.0054	0.981 ± 0.025
UniProt Q15390|H0YBZ4|Q15390-2	1.008 ± 0.0075	1.05 ± 0.071	1.01 ± 0.02	1 ± 0.011	0.9719 ± 0.0073	0.989 ± 0.021
UniProt Q460N5|Q460N5-1	1.02 ± 0.02	0.993 ± 0.046	1.04 ± 0.039	0.9762 ± 0.0066	1.01 ± 0.029	0.9765 ± 0.0028
THOC2 (UniProt Q8NI27)	1.36 ± 0.16	1.46 ± 0.2	1.63 ± 0.29	1.87 ± 0.53	2.02 ± 0.6	2.15 ± 0.77
UniProt Q15599|Q15599-2	1.01 ± 0.046	1.05 ± 0.042	1.04 ± 0.035	1.05 ± 0.038	1.04 ± 0.038	1.03 ± 0.045
IQGAP2 (UniProt Q13576)	0.956 ± 0.027	0.935 ± 0.022	0.94 ± 0.051	0.944 ± 0.029	0.926 ± 0.039	0.932 ± 0.038
UniProt Q8NDV3-2|Q8NDV3-3	0.953 ± 0.039	0.942 ± 0.011	0.928 ± 0.015	0.977 ± 0.0022	0.945 ± 0.025	0.944 ± 0.033
PSME4 (UniProt Q14997)	0.9678 ± 0.0088	0.905 ± 0.072	0.968 ± 0.045	0.884 ± 0.075	0.925 ± 0.11	0.884 ± 0.11
UniProt Q8NBP0|Q8NBP0-2	0.998 ± 0.019	0.97 ± 0.025	0.9847 ± 0.0052	0.984 ± 0.025	0.992 ± 0.032	0.991 ± 0.027
RHOT2 (UniProt Q8IXI1)	1.02 ± 0.021	1 ± 0.073	1.02 ± 0.03	0.9999 ± 0.006	1.004 ± 0.01	1.02 ± 0.034
UniProt Q6P6C2|Q6P6C2-1	1.15 ± 0.065	1.17 ± 0.036	1.22 ± 0.07	1.24 ± 0.13	1.3 ± 0.13	1.33 ± 0.11
URB2 (UniProt Q14146)	0.971 ± 0.018	0.9722 ± 0.0054	0.988 ± 0.013	1.05 ± 0.018	1.07 ± 0.023	1.1 ± 0.055
UniProt Q6UN15|Q6UN15-3	1.03 ± 0.024	1.11 ± 0.062	1.059 ± 0.0078	1.07 ± 0.053	1.08 ± 0.034	1.15 ± 0.064
PPWD1 (UniProt Q96BP3)	0.984 ± 0.013	0.933 ± 0.087	1 ± 0.06	1.01 ± 0.037	1.04 ± 0.042	1.02 ± 0.036
GATAD2B (UniProt Q8WXI9)	1.01 ± 0.014	1.06 ± 0.046	1.024 ± 0.0076	1.01 ± 0.049	0.994 ± 0.035	1.02 ± 0.03
UniProt Q14677|Q14677-2|Q14677-3	0.999 ± 0.026	1.03 ± 0.069	0.983 ± 0.052	1 ± 0.026	0.974 ± 0.03	1.03 ± 0.043
UniProt Q86VP1-2|Q86VP1-4|B8ZZD4	0.977 ± 0.039	1.01 ± 0.026	0.963 ± 0.024	0.935 ± 0.038	0.925 ± 0.033	0.936 ± 0.031
UniProt Q7Z2K8|Q7Z2K8-2	0.958 ± 0.012	0.913 ± 0.023	1.12 ± 0.049	1.1 ± 0.038	0.932 ± 0.057	0.932 ± 0.031
UniProt Q8TEQ0|Q8TEQ0-2	1.02 ± 0.035	1.03 ± 0.047	1.01 ± 0.029	0.98 ± 0.054	0.969 ± 0.017	0.953 ± 0.021

Target	NP40-soluble protein abundance (concentration: 1mM)	NP40-soluble protein abundance (concentration: 2mM)	NP40-soluble protein abundance (concentration: 4mM)	NP40-soluble protein abundance (concentration: 6mM)	NP40-soluble protein abundance (concentration: 8mM)	NP40-soluble protein abundance (concentration: 10mM)
UniProt Q5H8A4-5	0.979 ± 0.011	0.971 ± 0.019	0.983 ± 0.034	0.92 ± 0.01	0.9558 ± 0.0061	0.952 ± 0.016
UniProt Q5T3F8|H3BLW6	1 ± 0.052	1.06 ± 0.1	1.01 ± 0.038	1.01 ± 0.019	0.985 ± 0.042	1.01 ± 0.049
UniProt Q8WUQ7|Q8WUQ7-2	1.05 ± 0.027	1.05 ± 0.027	1.09 ± 0.03	1.06 ± 0.023	1.06 ± 0.031	1.11 ± 0.063
UniProt Q8WWW0|Q8WWW0-2	0.9981 ± 0.0063	0.996 ± 0.033	1.02 ± 0.018	1.03 ± 0.039	1.02 ± 0.029	1.03 ± 0.052
UniProt Q8IWI9|Q8IWI9-3|Q8IWI9-4	1.02 ± 0.023	1.01 ± 0.021	1.01 ± 0.047	0.953 ± 0.014	0.924 ± 0.029	0.944 ± 0.046
CCDC6 (UniProt Q16204)	0.993 ± 0.023	1.06 ± 0.037	0.979 ± 0.041	0.957 ± 0.024	0.9475 ± 0.0034	0.916 ± 0.027
GALNT6 (UniProt Q8NCL4)	1.005 ± 0.0084	0.9987 ± 0.0047	0.967 ± 0.011	1 ± 0.024	0.9866 ± 0.0025	1 ± 0.015
UniProt Q5XUX1|Q5XUX1-3|Q5XUX1-2	0.986 ± 0.017	0.96 ± 0.042	0.976 ± 0.026	0.993 ± 0.021	0.982 ± 0.024	0.969 ± 0.028
UniProt Q92576|Q92576-2	1.046 ± 0.0099	1.09 ± 0.048	1.08 ± 0.008	1.08 ± 0.07	1.09 ± 0.04	1.11 ± 0.046
ANKRD13A (UniProt Q8IZ07)	0.985 ± 0.017	0.981 ± 0.013	1.04 ± 0.029	1.06 ± 0.061	1.04 ± 0.03	1.08 ± 0.047
DHX38 (UniProt Q92620)	1.016 ± 0.0095	1.03 ± 0.037	1.03 ± 0.012	1.01 ± 0.055	1.04 ± 0.034	1.03 ± 0.023
PYCR2 (UniProt Q96C36)	0.98 ± 0.028	1.01 ± 0.051	0.997 ± 0.013	1.01 ± 0.011	0.9755 ± 0.0097	1 ± 0.032
DTX3L (UniProt Q8TDB6)	1.03 ± 0.02	1.01 ± 0.024	1.04 ± 0.059	0.994 ± 0.03	0.996 ± 0.038	0.993 ± 0.022
UniProt Q93074-2	1.01 ± 0.032	1 ± 0.028	1.06 ± 0.019	0.971 ± 0.08	0.984 ± 0.042	0.999 ± 0.067
UniProt Q5FWF5	1.01 ± 0.012	1.012 ± 0.0086	1 ± 0.026	1.04 ± 0.035	1.029 ± 7.1e-05	1.06 ± 0.023
UniProt Q15006	0.984 ± 0.018	0.9532 ± 0.0062	0.975 ± 0.044	0.989 ± 0.049	1.02 ± 0.028	1.02 ± 0.013
DDX51 (UniProt Q8N8A6)	1.06 ± 0.018	1.09 ± 0.02	1.15 ± 0.059	1.2 ± 0.038	1.24 ± 0.033	1.423 ± 0.014
UniProt Q16611|Q16611-2	0.994 ± 0.035	0.952 ± 0.016	0.985 ± 0.043	0.96 ± 0.023	0.974 ± 0.032	0.932 ± 0.026
UniProt Q8WUB8|Q8WUB8-2|Q8WUB8-3|S5FZ81	1.01 ± 0.045	1.04 ± 0.034	1.07 ± 0.023	1.11 ± 0.045	1.08 ± 0.051	1.15 ± 0.061
GTF3C6 (UniProt Q969F1)	1.04 ± 0.045	1.07 ± 0.042	1.04 ± 0.032	0.984 ± 0.018	0.99 ± 0.047	1.01 ± 0.035
